# Source: PMC7862700, “An all-to-all approach to the identification of sequence-specific readers for epigenetic DNA modifications on cytosine”
# Assays:
# Assay in all cases: DAPPL (digital affinity profiling via proximity ligation, sequencing); 10 mM Tris-HCl pH 7.5, 50 mM NaCl, 1 mM DTT, 4% glycerol, room temperature, 30 min; GST-TFs on glutathione beads, 16-mer random dsDNA library, 0.1% formaldehyde crosslink after washing; high values mean tight binding
# Details in all cases: protein: recombinant; tags: N-terminal GST; dsDNA, one strand shown
# ETV5 = ETV5 (Homo sapiens, UniProt P41161 1-510)
# How it was run: (§1)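 GST fusions of human transcription factors were expressed in yeast and captured with glutathione beads. Once given DNA barcodes and pooled alongside a tag-only sample, they were incubated for 30 min at room temperature with 200 nmole of a random double-stranded 16-mer DNA library in Tris/NaCl/DTT/glycerol buffer, then washed, crosslinked (0.1% formaldehyde), proximity-ligated, PCR-amplified and sequenced on an Illumina NextSeq500. The binding signal of each hexamer is its read frequency for a factor divided by its frequency for the tag-only sample.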
# ELK4 = molecular target: T1, ELK4 (Homo sapiens, UniProt P28324-2 1-405)
# T1 sequence: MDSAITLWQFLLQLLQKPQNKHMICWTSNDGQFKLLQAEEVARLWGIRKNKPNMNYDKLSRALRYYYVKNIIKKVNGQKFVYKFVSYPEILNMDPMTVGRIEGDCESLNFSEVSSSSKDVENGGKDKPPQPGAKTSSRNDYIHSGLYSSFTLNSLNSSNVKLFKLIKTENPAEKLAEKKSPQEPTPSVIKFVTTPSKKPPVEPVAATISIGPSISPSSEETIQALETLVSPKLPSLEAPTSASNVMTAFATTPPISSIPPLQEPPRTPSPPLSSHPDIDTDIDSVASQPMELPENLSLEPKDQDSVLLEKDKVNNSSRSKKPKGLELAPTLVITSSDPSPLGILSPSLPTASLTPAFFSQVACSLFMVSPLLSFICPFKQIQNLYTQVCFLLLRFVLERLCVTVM
# How it was run: as §1
# ETV7 = molecular target: T2, ETV7 (Homo sapiens, UniProt Q9Y603 1-341)
# T2 sequence: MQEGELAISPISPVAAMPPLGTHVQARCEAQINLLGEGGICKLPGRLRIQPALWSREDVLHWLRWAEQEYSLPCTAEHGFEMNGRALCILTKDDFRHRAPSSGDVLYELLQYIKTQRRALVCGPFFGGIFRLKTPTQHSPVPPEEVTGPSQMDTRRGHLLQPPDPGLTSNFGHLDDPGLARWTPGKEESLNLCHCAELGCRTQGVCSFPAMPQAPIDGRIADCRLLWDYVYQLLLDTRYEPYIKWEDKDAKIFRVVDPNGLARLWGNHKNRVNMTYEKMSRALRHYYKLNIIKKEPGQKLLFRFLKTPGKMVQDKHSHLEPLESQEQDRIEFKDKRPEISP
# How it was run: as §1
# SPDEF = molecular target: T3, SPDEF (Homo sapiens, UniProt O95238 1-335)
# T3 sequence: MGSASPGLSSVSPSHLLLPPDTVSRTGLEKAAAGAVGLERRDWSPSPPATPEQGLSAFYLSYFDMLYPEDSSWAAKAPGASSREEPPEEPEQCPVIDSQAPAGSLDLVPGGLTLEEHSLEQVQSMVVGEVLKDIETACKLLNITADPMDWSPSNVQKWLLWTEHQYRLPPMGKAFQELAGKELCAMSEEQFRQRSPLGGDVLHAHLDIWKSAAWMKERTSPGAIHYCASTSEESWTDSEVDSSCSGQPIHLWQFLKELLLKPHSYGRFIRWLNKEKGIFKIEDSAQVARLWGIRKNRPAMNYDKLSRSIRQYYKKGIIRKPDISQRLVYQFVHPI
# How it was run: as §1
# ETV6 = ETV6 (Homo sapiens, UniProt P41212 1-452)
# How it was run: as §1
# ERG = molecular target: T4, ERG (Homo sapiens, UniProt P11308 1-479)
# T4 sequence: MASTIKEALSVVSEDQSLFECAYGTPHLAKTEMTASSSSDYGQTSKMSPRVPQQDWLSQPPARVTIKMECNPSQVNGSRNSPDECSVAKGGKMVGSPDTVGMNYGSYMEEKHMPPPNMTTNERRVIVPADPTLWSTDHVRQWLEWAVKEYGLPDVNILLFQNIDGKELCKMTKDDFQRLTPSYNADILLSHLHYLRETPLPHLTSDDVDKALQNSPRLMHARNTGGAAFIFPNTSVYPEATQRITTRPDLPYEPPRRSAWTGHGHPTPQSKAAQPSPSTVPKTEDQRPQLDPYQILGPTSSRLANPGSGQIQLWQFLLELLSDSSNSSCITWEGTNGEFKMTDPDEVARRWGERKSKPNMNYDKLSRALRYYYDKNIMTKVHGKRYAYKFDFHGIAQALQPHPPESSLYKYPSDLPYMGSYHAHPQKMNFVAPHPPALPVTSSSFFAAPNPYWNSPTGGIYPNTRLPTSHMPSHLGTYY
# How it was run: as §1
# EHF = molecular target: T5, EHF (Homo sapiens, UniProt Q9NZC4 1-300)
# T5 sequence: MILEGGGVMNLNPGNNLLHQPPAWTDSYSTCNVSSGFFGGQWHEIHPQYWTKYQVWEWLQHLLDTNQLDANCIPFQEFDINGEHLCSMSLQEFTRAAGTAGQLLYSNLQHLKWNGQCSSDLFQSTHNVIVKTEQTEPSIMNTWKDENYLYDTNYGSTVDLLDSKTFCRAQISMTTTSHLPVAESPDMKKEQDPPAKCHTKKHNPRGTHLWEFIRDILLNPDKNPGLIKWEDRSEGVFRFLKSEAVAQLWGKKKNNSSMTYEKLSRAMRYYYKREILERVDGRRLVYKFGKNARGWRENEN
# How it was run: as §1
# SPIB = SPIB (Homo sapiens, UniProt Q01892 1-262)
# How it was run: as §1
# ETV1 = ETV1 (Homo sapiens, UniProt P50549 1-477)
# How it was run: as §1
# ETV3 = molecular target: T6, ETV3 (Homo sapiens, UniProt P41162-2 1-143)
# T6 sequence: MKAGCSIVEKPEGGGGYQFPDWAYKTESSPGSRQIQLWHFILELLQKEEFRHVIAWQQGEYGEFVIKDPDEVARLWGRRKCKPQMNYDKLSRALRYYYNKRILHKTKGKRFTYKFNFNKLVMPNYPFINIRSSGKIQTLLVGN
# How it was run: as §1
# Chain of ETV5 (P41161 whole entry, the tested form may be a part): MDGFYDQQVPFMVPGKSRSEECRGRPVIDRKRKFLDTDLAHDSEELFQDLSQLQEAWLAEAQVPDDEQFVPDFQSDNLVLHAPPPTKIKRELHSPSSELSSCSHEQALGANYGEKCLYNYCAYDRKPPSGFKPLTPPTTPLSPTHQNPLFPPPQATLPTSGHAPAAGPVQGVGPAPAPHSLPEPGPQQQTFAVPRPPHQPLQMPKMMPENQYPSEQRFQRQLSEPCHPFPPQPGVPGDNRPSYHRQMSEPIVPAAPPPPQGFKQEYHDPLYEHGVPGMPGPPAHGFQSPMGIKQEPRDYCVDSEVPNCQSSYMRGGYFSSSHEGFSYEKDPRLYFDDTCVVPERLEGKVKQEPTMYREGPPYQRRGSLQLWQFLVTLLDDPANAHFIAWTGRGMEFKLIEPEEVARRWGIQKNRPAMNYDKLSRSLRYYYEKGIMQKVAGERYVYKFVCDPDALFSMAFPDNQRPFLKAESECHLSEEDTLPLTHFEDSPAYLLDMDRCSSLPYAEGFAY
# Chain of ETV6 (P41212 whole entry): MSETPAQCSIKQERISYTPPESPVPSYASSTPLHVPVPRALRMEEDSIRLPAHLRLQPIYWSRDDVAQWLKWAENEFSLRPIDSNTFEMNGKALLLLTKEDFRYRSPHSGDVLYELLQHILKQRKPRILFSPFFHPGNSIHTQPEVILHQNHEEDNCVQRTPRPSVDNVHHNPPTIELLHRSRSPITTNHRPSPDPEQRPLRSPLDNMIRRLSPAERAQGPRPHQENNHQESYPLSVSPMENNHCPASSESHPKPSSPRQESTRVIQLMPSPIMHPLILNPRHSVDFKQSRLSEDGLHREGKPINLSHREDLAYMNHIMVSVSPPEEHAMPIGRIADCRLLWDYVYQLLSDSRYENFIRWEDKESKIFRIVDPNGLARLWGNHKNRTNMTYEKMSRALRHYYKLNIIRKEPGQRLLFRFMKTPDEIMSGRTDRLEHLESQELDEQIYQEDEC
# Chain of ETV1 (P50549 whole entry): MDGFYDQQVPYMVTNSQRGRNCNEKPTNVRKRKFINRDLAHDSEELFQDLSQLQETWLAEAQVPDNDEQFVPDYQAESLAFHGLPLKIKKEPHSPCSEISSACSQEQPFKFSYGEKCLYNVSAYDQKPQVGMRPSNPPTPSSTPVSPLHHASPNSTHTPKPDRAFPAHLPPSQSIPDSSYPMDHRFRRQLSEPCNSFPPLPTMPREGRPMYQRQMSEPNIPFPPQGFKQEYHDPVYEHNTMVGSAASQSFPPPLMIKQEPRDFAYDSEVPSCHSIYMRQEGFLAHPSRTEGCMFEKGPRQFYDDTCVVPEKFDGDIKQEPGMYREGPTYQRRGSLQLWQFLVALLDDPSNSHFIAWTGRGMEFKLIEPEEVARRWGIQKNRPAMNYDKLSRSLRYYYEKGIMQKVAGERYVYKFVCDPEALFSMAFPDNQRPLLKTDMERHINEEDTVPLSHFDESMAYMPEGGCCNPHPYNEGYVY
# Chain of SPIB (Q01892 whole entry): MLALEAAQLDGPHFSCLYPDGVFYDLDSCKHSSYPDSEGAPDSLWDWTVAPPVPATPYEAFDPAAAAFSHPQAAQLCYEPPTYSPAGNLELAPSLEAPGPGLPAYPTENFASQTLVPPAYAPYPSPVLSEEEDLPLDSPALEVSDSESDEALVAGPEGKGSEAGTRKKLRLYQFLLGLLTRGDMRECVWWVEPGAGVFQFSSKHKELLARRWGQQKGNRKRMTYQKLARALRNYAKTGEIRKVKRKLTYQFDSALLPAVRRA
sequence,measurement,setting,value
CGAGGT,binding signal,ETV5,"1.01 fold enrichment (6-mer frequency, TF over GST control)"
same,binding signal,ELK4,"1.06 fold enrichment (6-mer frequency, TF over GST control)"
same,binding signal,ETV7,"1.02 fold enrichment (6-mer frequency, TF over GST control)"
AGTACC,binding signal,ETV5,"1.04 fold enrichment (6-mer frequency, TF over GST control)"
same,binding signal,SPDEF,"1.01 fold enrichment (6-mer frequency, TF over GST control)"
same,binding signal,ETV6,"1.04 fold enrichment (6-mer frequency, TF over GST control)"
GGATAC,binding signal,ERG,"1.09 fold enrichment (6-mer frequency, TF over GST control)"
same,binding signal,EHF,"1.01 fold enrichment (6-mer frequency, TF over GST control)"
same,binding signal,SPIB,"1 fold enrichment (6-mer frequency, TF over GST control)"
same,binding signal,ETV5,"1.01 fold enrichment (6-mer frequency, TF over GST control)"
same,binding signal,ETV1,"1.06 fold enrichment (6-mer frequency, TF over GST control)"
same,binding signal,SPDEF,"1.43 fold enrichment (6-mer frequency, TF over GST control)"
same,binding signal,ETV3,"1 fold enrichment (6-mer frequency, TF over GST control)"
